Laboratory results published in PubChem BioAssay (EPA / NIEHS).
“And” between values parts separate entries of the source, which are not always exact repeats. Identical values can stand only once. Results filed as inconclusive are left out. Where a structure was tested more than once in an assay, its records may differ in their call. The source made the active and inactive calls. Rule for the calls, unless noted: active = hit-call score of the fitted dose curve at least 0.9, where 1 is the maximum; inactive = score below 0.9.

Experiments:
[1] = biological target: Hypoxia-inducible factor 1-alpha (Homo sapiens) (UniProt Q16665); assay: ATG_HIF1a_CIS: Attagene CIS-FACTORIAL HepG2 Assay for human Hypoxia Inducible Factor 1 (HIF1A) (AID 2282951); conditions: HepG2 Attagene cis-factorial HIF1a reporter transcription; actives raise or lower the signal
Hypoxia-inducible factor 1-alpha (Homo sapiens), sequence (Q16665 whole entry, looked up): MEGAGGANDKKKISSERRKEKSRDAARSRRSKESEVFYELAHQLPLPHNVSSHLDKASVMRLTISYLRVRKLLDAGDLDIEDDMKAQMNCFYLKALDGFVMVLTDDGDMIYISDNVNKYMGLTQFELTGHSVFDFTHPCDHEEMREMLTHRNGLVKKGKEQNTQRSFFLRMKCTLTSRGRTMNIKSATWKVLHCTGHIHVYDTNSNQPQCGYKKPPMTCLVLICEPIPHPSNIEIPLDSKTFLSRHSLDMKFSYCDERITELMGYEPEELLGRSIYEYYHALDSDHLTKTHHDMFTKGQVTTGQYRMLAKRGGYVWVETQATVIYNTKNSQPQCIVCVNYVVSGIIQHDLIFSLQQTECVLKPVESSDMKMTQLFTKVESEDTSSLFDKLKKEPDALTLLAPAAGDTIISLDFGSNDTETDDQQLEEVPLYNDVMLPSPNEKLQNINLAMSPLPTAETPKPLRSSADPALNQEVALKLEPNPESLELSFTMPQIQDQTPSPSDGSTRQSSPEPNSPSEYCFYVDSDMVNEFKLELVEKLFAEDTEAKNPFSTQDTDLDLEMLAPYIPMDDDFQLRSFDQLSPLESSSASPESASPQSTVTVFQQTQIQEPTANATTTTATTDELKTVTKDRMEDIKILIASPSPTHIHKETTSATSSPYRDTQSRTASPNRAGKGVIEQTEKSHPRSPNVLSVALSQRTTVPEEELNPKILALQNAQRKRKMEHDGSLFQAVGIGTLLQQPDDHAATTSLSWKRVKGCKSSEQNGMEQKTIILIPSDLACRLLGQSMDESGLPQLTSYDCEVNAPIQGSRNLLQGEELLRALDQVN
Summary of the method: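 After 24 h chemical exposure of reporter-transfected HepG2 cells, reporter cDNA was PCR-amplified, labelled by 6-FAM primer extension (2 min 95 C, 20 s 68 C, 10 min 72 C), HpaI-cut (2 h, 37 C) and analysed by CE.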

[2] = biological target: Hepatocyte nuclear factor 6 (Homo sapiens) (UniProt Q9UBC0); assay: ATG_HNF6_CIS: Attagene CIS-FACTORIAL HepG2 Assay for human Hepatocyte Nuclear Factor 6 (HNF6) (AID 2282952); conditions: HepG2 Attagene cis-factorial HNF6 reporter transcription; actives raise or lower the signal
Hepatocyte nuclear factor 6 (Homo sapiens), sequence (Q9UBC0 whole entry, looked up, the tested form may be a part): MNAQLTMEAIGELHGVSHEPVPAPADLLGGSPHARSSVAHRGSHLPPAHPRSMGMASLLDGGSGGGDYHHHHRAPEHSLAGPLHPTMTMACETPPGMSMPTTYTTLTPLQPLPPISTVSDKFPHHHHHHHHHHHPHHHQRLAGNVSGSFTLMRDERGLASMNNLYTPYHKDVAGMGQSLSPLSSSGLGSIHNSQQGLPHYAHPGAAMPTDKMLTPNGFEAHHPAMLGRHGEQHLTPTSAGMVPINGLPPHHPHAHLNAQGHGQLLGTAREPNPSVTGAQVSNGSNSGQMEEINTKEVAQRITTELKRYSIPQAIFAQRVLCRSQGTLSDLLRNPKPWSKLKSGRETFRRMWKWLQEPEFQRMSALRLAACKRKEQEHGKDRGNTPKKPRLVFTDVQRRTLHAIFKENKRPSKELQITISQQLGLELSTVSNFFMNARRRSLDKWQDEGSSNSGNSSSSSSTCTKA
Summary of the method: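 Reporter mRNA induction or loss in HepG2 after 24 h exposure; transient cis-MRTU transfection; fragments quantified by capillary electrophoresis; bidirectional analysis, DMSO as negative control.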

[3] = biological target: Heat shock factor protein 1 (Homo sapiens) (UniProt Q00613); assay: ATG_HSE_CIS: Attagene CIS-FACTORIAL HepG2 Assay for human Heat Shock Transcription Factor 1 (HSE) (AID 2282953); conditions: HepG2 HSE cis-reporter, Attagene RNA transcription; actives raise or lower the signal
Heat shock factor protein 1 (Homo sapiens), sequence (Q00613 whole entry, looked up, the tested form may be a part): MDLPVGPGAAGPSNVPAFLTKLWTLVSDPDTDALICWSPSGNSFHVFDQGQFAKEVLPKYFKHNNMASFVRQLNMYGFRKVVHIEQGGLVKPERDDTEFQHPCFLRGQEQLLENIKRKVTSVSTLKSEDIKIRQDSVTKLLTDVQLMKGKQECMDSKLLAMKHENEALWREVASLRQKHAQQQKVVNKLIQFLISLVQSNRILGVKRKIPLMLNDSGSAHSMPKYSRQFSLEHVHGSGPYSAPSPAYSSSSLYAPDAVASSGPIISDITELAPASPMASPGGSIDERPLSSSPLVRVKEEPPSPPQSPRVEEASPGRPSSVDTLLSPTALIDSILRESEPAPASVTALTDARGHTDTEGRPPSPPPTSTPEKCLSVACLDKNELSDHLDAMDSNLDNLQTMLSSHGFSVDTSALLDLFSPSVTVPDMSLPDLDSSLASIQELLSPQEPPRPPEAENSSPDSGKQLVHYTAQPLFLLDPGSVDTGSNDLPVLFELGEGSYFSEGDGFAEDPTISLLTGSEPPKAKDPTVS
Summary of the method: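 Cells were transfected with cis-element-driven reporter constructs, dosed for 24 h, then total RNA was reverse-transcribed and reporter cDNA amplified, FAM-labelled and digested with HpaI. Fragments were resolved by capillary electrophoresis; gain or loss was fitted against DMSO.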

[4] = ATG_MRE_CIS: Attagene CIS-FACTORIAL HepG2 Assay for human Metal Responsive Element (MRE) (AID 2282954); conditions: HepG2 MRE cis-reporter transcription, Attagene multiplex; actives raise or lower the signal
Summary of the method: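 HepG2 cells transiently transfected with cis-element-driven reporter units; mRNA measured 24 h after dosing. Reporter transcripts quantified by RT-PCR, FAM labelling, HpaI digestion and capillary electrophoresis; bidirectional fit versus DMSO.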

[5] = ATG_PBREM_CIS: Attagene CIS-FACTORIAL HepG2 Assay for human Phenobarbital-responsive Enhancer Module (PBREM) (AID 2282955); conditions: HepG2 PBREM cis-reporter, Attagene multiplexed transcription; actives raise or lower the signal
Summary of the method: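 Measures endogenous factor action on a phenobarbital-responsive enhancer module. HepG2 transiently carrying cis reporters, 24 h treatment, mRNA read-out by RT-PCR plus capillary electrophoresis.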

[6] = biological target: Paired box protein Pax-6 (Homo sapiens) (UniProt P26367); assay: ATG_Pax6_CIS: Attagene CIS-FACTORIAL HepG2 Assay for human Paired Box 6 (PAX6) (AID 2282956); conditions: HepG2 CIS-FACTORIAL PAX6 reporter transcription, RNA readout; actives raise or lower the signal
Paired box protein Pax-6 (Homo sapiens), sequence (P26367 whole entry, looked up): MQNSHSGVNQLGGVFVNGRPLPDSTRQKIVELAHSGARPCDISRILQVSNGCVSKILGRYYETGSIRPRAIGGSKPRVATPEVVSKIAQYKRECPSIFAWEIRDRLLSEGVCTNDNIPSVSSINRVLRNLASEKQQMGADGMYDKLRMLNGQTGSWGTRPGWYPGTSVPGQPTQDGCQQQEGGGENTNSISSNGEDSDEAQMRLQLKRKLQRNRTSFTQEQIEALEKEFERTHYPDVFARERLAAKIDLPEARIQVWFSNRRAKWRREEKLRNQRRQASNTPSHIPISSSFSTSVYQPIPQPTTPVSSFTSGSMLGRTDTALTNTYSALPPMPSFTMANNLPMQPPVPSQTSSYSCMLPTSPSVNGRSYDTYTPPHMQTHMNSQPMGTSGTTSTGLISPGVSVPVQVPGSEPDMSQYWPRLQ
Summary of the method: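 Multiplexed cis-reporter HepG2 system; 24 h treatment; reporter mRNA read by RT-PCR/CE fluorescence; bidirectional fit vs DMSO.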

[7] = ATG_PXRE_CIS: Attagene CIS-FACTORIAL HepG2 Assay for human Pregnane X Receptor Element (PXRE) (AID 2282957); conditions: HepG2 Attagene CIS-FACTORIAL PXRE reporter, mRNA; actives raise or lower the signal
Summary of the method: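 Transiently transfected HepG2 cells were dosed and incubated for 24 h. RNA was then isolated, DNase-treated, reverse-transcribed and reporter sequences amplified. Labeled, HpaI-digested fragments were quantified by capillary electrophoresis against DMSO.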

[8] = ATG_PPRE_CIS: Attagene CIS-FACTORIAL HepG2 Assay for human Peroxisome Proliferator-activated Response Element (PPRE) (AID 2282958); conditions: HepG2 PPRE cis-element reporter, Attagene transcription factor profiling; actives raise or lower the signal
Summary of the method: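 PPRE activity in HepG2: transient cis-reporter transfection, 24 h compound incubation, reporter mRNA by RT-PCR and CE fluorescence; gain/loss fitted against DMSO.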

[9] = ATG_RORE_CIS: Attagene CIS-FACTORIAL HepG2 Assay for human RAR-related Orphan Receptor Element (RORE) (AID 2282959); conditions: HepG2 Attagene cis-factorial RORE reporter, mRNA; actives raise or lower the signal
Summary of the method: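 A 24-hour exposure of transfected HepG2 hepatoma cells precedes RNA isolation and reporter RT-PCR. Labeled products are digested with HpaI and resolved by capillary electrophoresis, with gain or loss of signal scored relative to DMSO.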

[10] = ATG_Sox_CIS: Attagene CIS-FACTORIAL HepG2 Assay for human SRY-box transcription factor (SOX) (AID 2282960); conditions: HepG2 Attagene cis-factorial SOX reporter, mRNA; actives raise or lower the signal
Summary of the method: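 HepG2, cis reporter units, 24 h exposure. Reporter mRNA: RT-PCR → FAM labelling → HpaI → CE fluorescence. Bidirectional fit vs DMSO.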

[11] = biological target: Transcription factor Sp1 (Homo sapiens) (UniProt P08047); assay: ATG_Sp1_CIS: Attagene CIS-FACTORIAL HepG2 Assay for human Specificity Protein 1 (Sp1) (AID 2282961); conditions: HepG2 Sp1 cis-reporter transcription, actives raise or lower the signal
Transcription factor Sp1 (Homo sapiens), sequence (P08047 whole entry, looked up, the tested form may be a part): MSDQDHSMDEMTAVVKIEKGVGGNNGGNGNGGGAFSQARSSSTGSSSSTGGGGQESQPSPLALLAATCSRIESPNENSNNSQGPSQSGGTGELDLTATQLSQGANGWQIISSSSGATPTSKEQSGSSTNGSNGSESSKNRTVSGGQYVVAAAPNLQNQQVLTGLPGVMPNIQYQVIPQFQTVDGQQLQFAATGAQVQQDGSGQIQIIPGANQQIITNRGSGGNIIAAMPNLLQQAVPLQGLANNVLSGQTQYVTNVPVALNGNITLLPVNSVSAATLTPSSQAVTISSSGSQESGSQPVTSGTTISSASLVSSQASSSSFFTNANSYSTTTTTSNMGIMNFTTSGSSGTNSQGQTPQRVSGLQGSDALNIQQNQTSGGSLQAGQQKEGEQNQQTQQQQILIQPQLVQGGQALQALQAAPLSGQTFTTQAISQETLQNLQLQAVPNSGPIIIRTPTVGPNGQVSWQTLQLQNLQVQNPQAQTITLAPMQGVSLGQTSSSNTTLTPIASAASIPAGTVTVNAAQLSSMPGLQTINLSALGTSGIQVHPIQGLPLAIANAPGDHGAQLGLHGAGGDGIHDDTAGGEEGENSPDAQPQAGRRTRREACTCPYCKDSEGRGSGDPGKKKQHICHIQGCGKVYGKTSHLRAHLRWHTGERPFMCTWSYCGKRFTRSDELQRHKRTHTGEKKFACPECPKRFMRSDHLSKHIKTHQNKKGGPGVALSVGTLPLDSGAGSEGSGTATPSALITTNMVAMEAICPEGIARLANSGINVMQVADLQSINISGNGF
Summary of the method: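 Liver-derived HepG2 cells, cis-element reporter library, 24 h treatment; RNA isolated, cDNA amplified with reporter-specific primers, FAM-labeled fragments sized on capillary analyzer. DMSO baseline, bidirectional curve fit.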

[12] = ATG_SREBP_CIS: Attagene CIS-FACTORIAL HepG2 Assay for human Sterol Regulatory Element Binding (SREBP) (AID 2282962); conditions: HepG2 Attagene cis-factorial SREBP reporter, mRNA; actives raise or lower the signal
Summary of the method: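 mRNA induction of transfected cis-promoter reporters in HepG2 cells, 24 h post-dose. Detection: RT-PCR with 6-FAM-labelled products, HpaI digest, capillary electrophoresis. DMSO served as negative control and baseline.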

[13] = biological target: Signal transducer and activator of transcription 3 (Homo sapiens) (UniProt P40763); assay: ATG_STAT3_CIS: Attagene CIS-FACTORIAL HepG2 Assay for human Signal Transducer and Activator of Transcription 3 (STAT3) (AID 2282963); conditions: HepG2, Attagene cis-factorial STAT3 reporter transcription; actives raise or lower the signal
Signal transducer and activator of transcription 3 (Homo sapiens), sequence (P40763 whole entry, looked up): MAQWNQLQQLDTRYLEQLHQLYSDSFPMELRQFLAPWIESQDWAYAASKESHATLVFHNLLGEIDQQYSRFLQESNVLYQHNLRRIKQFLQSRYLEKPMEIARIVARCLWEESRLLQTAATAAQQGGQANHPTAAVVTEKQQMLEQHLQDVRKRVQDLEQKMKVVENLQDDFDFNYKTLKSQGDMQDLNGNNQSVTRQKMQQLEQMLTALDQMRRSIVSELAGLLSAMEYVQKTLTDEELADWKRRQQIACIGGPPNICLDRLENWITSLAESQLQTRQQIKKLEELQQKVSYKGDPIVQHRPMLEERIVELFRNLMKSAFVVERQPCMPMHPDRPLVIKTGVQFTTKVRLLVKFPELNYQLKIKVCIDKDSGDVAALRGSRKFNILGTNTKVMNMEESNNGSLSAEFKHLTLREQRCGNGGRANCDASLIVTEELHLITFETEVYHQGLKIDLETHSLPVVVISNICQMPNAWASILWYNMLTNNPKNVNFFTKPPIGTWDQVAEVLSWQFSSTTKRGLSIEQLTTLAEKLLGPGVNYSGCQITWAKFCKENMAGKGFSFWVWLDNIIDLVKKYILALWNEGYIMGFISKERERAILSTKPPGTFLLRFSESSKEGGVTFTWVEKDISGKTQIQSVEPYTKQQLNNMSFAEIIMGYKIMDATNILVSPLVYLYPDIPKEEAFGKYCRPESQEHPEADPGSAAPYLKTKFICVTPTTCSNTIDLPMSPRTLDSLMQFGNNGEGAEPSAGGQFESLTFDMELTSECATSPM
Summary of the method: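 HepG2 cells transiently transfected with multiple cis-element-driven reporter units report endogenous transcription factor activity. After 24 h compound exposure, reporter mRNA is measured by RT-PCR, 6-FAM labelling, HpaI digestion and capillary electrophoresis. Fitted bidirectionally versus DMSO.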

[14] = ATG_TA_CIS: Attagene CIS-FACTORIAL HepG2 Assay for human TA Basal Promoter (AID 2282964); conditions: HepG2 Attagene CIS-factorial TA basal promoter reporter; actives raise or lower the signal
Summary of the method: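 Steps: transfect HepG2 with MRTUs; dose 24 h; isolate RNA, DNase-treat, reverse-transcribe; PCR and FAM-label reporter cDNA; digest with HpaI 2h at 37 C; run capillary electrophoresis. Activity fitted both directions against DMSO.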

[15] = ATG_TCF_b_cat_CIS: Attagene CIS-FACTORIAL HepG2 Assay for human T-Cell-Factor with beta-catenin (TCF/b-cat) (AID 2282965); conditions: HepG2 TCF/beta-catenin cis-reporter transcription, actives raise or lower the signal
Summary of the method: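 HepG2, transient MRTU transfection, cis-element-driven reporters (endogenous TFs). 24 h compound exposure. Readout: reporter mRNA by RT-PCR + 6-FAM primer extension, HpaI digest, capillary electrophoresis. Gain/loss fit vs DMSO baseline.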

[16] = ATG_TAL_CIS: Attagene CIS-FACTORIAL HepG2 Assay for human TAL Basal Promoter (AID 2282966); conditions: HepG2 Attagene cis-factorial TAL promoter reporter; actives raise or lower the signal;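 note: background control endpoint measuring basal TAL promoter reporter mRNA not a specific factor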
Summary of the method: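 Readout: reporter mRNA, fluorescence by CE. System: HepG2, transient multi-reporter transfection, endogenous TF activity. Exposure: 24 h. Analysis: bidirectional, DMSO-normalized; background control.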

[17] = ATG_TGFb_CIS: Attagene CIS-FACTORIAL HepG2 Assay for human Transforming Growth Factor (TGF) (AID 2282967); conditions: HepG2 Attagene CIS TGFb reporter, mRNA transcription; actives raise or lower the signal
Summary of the method: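 Cells were dosed for 24 hours, after which total RNA was reverse-transcribed and reporter sequences amplified, labeled and sized by capillary electrophoresis. Activity was fitted in both directions against DMSO.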

[18] = ATG_VDRE_CIS: Attagene CIS-FACTORIAL HepG2 Assay for human Vitamin D Receptor Element (VDRE) (AID 2282968); conditions: HepG2 VDRE cis-reporter transcription, actives raise or lower the signal
Summary of the method: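 Transiently transfected HepG2 cells carrying cis-regulated reporter transcription units were exposed for 24 h. Reporter mRNA was measured by RT-PCR with fluorescent labelling and capillary electrophoresis, and fitted in both directions against DMSO.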

[19] = biological target: Nuclear receptor subfamily 1 group I member 3 (Homo sapiens) (UniProt Q14994); assay: ATG_CAR_TRANS: Attagene TRANS-FACTORIAL HepG2 Assay for human Constitutive Androstane Receptor (CAR) (AID 2282969; active = hit-call score of the fitted dose curve at least 0.9, where 1 is the maximum;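 note: activators raise reporter mRNA above DMSO so AC50 marks induction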); conditions: HepG2 Attagene TRANS-FACTORIAL CAR reporter
Nuclear receptor subfamily 1 group I member 3 (Homo sapiens), sequence (Q14994 whole entry, looked up, the tested form may be a part): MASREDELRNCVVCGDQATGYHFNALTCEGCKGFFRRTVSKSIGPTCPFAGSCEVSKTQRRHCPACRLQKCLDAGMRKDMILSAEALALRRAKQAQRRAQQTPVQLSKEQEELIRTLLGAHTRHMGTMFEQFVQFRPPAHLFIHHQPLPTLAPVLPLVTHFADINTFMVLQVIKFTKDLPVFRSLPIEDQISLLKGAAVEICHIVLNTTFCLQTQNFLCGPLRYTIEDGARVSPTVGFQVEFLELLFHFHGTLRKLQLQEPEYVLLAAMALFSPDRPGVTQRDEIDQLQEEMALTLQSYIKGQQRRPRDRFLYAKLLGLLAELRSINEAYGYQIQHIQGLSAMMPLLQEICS
Summary of the method: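 HepG2 cells transiently transfected with GAL4-UAS reporter units; TRANS format reads activity of exogenous chimeric NR-Gal4 protein. After 24 h dosing, reporter mRNA quantified by RT-PCR, 6-FAM labelling and capillary electrophoresis; gain of signal fitted against DMSO.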

[20] = biological target: Estrogen receptor (Homo sapiens) (UniProt P03372); assay: ATG_ERa_TRANS: Attagene TRANS-FACTORIAL HepG2 Assay for human Estrogen Receptor alpha (ERa) (AID 2282970; active = hit-call score of the fitted dose curve at least 0.9, where 1 is the maximum); conditions: HepG2 Attagene TRANS ERa GAL4 reporter, mRNA
Estrogen receptor (Homo sapiens), sequence (P03372 whole entry, looked up, the tested form may be a part): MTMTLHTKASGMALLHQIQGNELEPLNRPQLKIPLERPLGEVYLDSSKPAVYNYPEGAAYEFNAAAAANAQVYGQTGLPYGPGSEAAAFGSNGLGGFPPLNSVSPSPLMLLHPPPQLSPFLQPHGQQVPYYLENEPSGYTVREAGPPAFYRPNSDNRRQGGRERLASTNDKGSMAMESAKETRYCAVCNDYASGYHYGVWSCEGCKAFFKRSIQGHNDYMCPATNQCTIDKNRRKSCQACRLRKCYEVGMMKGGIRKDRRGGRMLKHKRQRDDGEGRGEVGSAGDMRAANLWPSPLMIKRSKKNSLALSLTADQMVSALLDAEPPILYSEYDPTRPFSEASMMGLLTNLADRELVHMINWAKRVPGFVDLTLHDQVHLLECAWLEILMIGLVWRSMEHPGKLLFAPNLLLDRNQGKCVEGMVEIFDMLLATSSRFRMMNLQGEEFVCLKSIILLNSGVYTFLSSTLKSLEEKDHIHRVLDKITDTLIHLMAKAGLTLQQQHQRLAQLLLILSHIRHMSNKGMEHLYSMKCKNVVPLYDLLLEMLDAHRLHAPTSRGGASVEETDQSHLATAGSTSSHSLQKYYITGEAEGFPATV
Summary of the method: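 Transactivation via ERa-Gal4 chimera in HepG2; 24 hour incubation; reporter mRNA detected by fluorescence RT-PCR and capillary electrophoresis.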

Measured: AC50

CCC[CH2][Sn]([CH2]CCC)([CH2]CCC)[CH2]CCC
inactive: [1] | [2] | [4] | [9] | [16] | [17]
active: [3] 17.1 µM | [5] 2.9 µM | [6] 11.1 µM | [7] 18.3 µM | [8] 2.2 µM | [10] 11.1 µM | [11] 9.76 µM | [12] 2.82 µM | [13] 11.1 µM | [14] 17.1 µM | [15] 15.3 µM | [18] 4.44 µM

Cc1ccc(OP(=O)(Oc2ccc(C)cc2C)Oc2ccc(C)cc2C)c(C)c1
active: [2] 25.4 µM | [4] 2.33 µM | [7] 0.181 µM | [11] 26.2 µM | [18] 0.534 µM
inactive: all other assays above

COc1ccc(N)cc1
active: [1] 181 µM
inactive: [1] | [2] | [3] | [4] | [6] | [7] | [8] | [9] | [10] | [11] | [12] | [13] | [14] | [15] | [16] | [17]

C=C(C)C(=O)OCCCCOC(=O)C(=C)C
not listed: [18] | [19] | [20]
inactive: all other assays above

COC(=O)c1cc(Oc2ccc(Cl)cc2Cl)ccc1[N+](=O)[O-]
active: [1] 21.3 µM | [4] 17.9 µM | [5] 11.8 µM | [7] 5.12 µM | [8] 10.2 µM | [9] 16.6 µM | [14] 27.1 µM | [17] 66.8 µM | [18] 10.8 µM
inactive: all other assays above

Clc1cccc(Cl)c1Cl
not listed: [19] | [20]
inactive: all other assays above

C=CC(F)(C(F)(F)F)C(F)(F)C(F)(F)F (stereo unspecified)
not listed: [19] | [20]
inactive: all other assays above

CCOC(=O)c1ccccc1S(=O)(=O)NC(=O)Nc1nc(Cl)cc(OC)n1
active: [7] 5.49 µM
not listed: [19] | [20]
inactive: all other assays above

CC1(C)[C@H](C(=O)O[C@H](C#N)c2cccc(Oc3ccccc3)c2)[C@@H]1/C=C(\Cl)C(F)(F)F
active: [5] 1.16 µM | [7] 384 nM and 683 nM
inactive: [1] | [2] | [3] | [4] | [5] | [6] | [8] | [9] | [10] | [11] | [12] | [13] | [14] | [15] | [16] | [17] | [19]

CCOP(=O)(OCC)OC(=CCl)c1ccc(Cl)cc1Cl
active: [5] 6.62 µM | [7] 0.754 µM | [18] 1.83 µM
not listed: [19] | [20]
inactive: all other assays above

CCOC(=O)CCN(SN(C)C(=O)Oc1cccc2c1OC(C)(C)C2)C(C)C
active: [3] 184 µM | [4] 142 µM | [7] 26.5 µM | [12] 100 µM
not listed: [18] | [19] | [20]
inactive: all other assays above

Nc1cccnc1
active: [7] 40.2 µM | [18] 50.1 µM
not listed: [19] | [20]
inactive: all other assays above

CC(O)(CS(=O)(=O)c1ccc(F)cc1)C(=O)Nc1ccc(C#N)c(C(F)(F)F)c1 (stereo unspecified)
active: [4] 72.3 µM | [7] 3.99 µM | [18] 32.3 µM
not listed: [19] | [20]
inactive: all other assays above
